Laboratory results reported in paper PMC13494018.
Values without a mark were called inactive. The rule behind the calls is not given here.

Molecular target: VTCN1, Q7Z7D3
Sequence (Q7Z7D3 whole entry): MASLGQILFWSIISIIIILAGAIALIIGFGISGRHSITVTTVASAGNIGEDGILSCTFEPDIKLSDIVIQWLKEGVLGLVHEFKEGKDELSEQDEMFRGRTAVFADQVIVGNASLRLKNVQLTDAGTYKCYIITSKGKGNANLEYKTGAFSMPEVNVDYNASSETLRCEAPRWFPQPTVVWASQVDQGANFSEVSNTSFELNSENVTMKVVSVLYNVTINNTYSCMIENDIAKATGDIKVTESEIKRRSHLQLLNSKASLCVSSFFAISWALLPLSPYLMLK

Binder	binding in a display sort
design_605_6ebdab39-eaab-4492-afcb-164e20c3b25e_1733_dldesign_0_cycle1_af2pred (protein) AAEKGKNLAESVKLFSEQALENGKKLGAEALKEAAKRIKKRGDKAVTTIAKDPSAAPYAKEAEAITKDYIKKAEEAAKKAK	not found
design_605_6ebdab39-eaab-4492-afcb-164e20c3b25e_1749_dldesign_0_cycle1_af2pred (protein) MTPEELRKAEVEALIKKASEAMGEARFYANYAKLTGDKEAAKKAAEAAKKAIEYLTAAAALSTDPAVKARAKAAAERAKKLAKEALE	not found
design_605_6ebdab39-eaab-4492-afcb-164e20c3b25e_1837_dldesign_0_cycle1_af2pred (protein) MDKEKIKKKLYKELSEAAKKGAMAVFDVVDKAYDEGTAELAKEAAEEVAKETTPEEAKAMRAGARYLEAATA	not found
design_605_6ebdab39-eaab-4492-afcb-164e20c3b25e_1884_dldesign_0_cycle1_af2pred (protein) NKKKEEAAKLAKESLAKAKEIADYAVANKDTINKAEATALATEAASYAAEALGYAAFAGKEEYEKMKKEFKEIREKMKAVLDAI	not found
design_605_6ebdab39-eaab-4492-afcb-164e20c3b25e_1926_dldesign_0_cycle1_af2pred (protein) SPAEERRAKATAYAARVAKEDPEFALELIREAAKADPETATEVVKAMTEAATKAAAEVDPEKAKELKEKGEAILKEVEKA	not found
design_605_6ebdab39-eaab-4492-afcb-164e20c3b25e_1941_dldesign_0_cycle1_af2pred (protein) AAAEEKAAEEEMKKLGEKNVEKVKKAAKKGAEEAEKAVKEAFKDFEKAAKTPASINVGQKAREEMLGIAAEARIKE	not found
design_605_6ebdab39-eaab-4492-afcb-164e20c3b25e_1965_dldesign_0_cycle1_af2pred (protein) VAKSYAEAAKDYTAATEAFTTAATLGADAGVATAKAKLDPGLASIVSTTIKANDAAARAAGAKRWAKRAEKYKAAAEKAAA	not found
design_605_6ebdab39-eaab-4492-afcb-164e20c3b25e_2016_dldesign_0_cycle1_af2pred (protein) KAEEEAKKAVEFLLALGKEHPAGAEYAEKAAKAIENGEDIGTAMAYAWAAGQAVGDAALADKAMDKVAEAHMARK	not found
design_605_6ebdab39-eaab-4492-afcb-164e20c3b25e_2056_dldesign_0_cycle1_af2pred (protein) MKEELLKISEESHQAAAEAQFLAAKNPSVKPLAEEAKKHAKKSIEAAKEGDLEKAKEHYKKVLELKEKAKKE	not found
design_605_6ebdab39-eaab-4492-afcb-164e20c3b25e_2126_dldesign_0_cycle1_af2pred (protein) DELEKYKKEAKEAAKEAIKEAKELGKLIGDEKWAKANQEKIKKIEEKAQKSKDAEVAKKYAEELKKAKEKLKKIKKRAKEALE	not found
design_605_6ebdab39-eaab-4492-afcb-164e20c3b25e_2187_dldesign_0_cycle1_af2pred (protein) SAAKEEAKKEAEKLKEKVKKLKKELEENKDNKEKAKKIAKEAREVIREARELGKKYASFKEVHKELSEAAAEAAEVRAEADLYAS	not found
design_605_6ebdab39-eaab-4492-afcb-164e20c3b25e_2228_dldesign_0_cycle1_af2pred (protein) SALAERARALRAAARAEAAADPENAAAIARAGARELRALYRENRDRITPEERATISAAAADLYELAAEAEAE	not found
design_605_6ebdab39-eaab-4492-afcb-164e20c3b25e_2239_dldesign_0_cycle1_af2pred (protein) GEKEKYAEEIKKIAKELKALGTPEGEKGAKVAERLSKQAKKTKKAEHAKGYLDIAKDIEKQAKALIAAKQ	not found
design_605_6ebdab39-eaab-4492-afcb-164e20c3b25e_2299_dldesign_0_cycle1_af2pred (protein) ELEELKKKHEAYEEYLKAIAYYEQSKLSKSLAEEAKQKAAEHINKANKLLGKEELSLEEAVKEAEKLDENASEIVKKLVETKKKIEEL	not found
design_605_6ebdab39-eaab-4492-afcb-164e20c3b25e_2341_dldesign_0_cycle1_af2pred (protein) LTDEELKEIAKKVAEEAGEKALKLLREGKSIMEAADAADELVKTVEFLPQEYFLYAAKLAAEKVAEAGREVIEERKREEA	not found
design_605_6ebdab39-eaab-4492-afcb-164e20c3b25e_2348_dldesign_0_cycle1_af2pred (protein) DPALEEAKKHAEELAAKLSPDLAKEFKEFADFVLANAEKVITANKDNPEKRKEAGEQAKKVISSAAEAAIKLDK	not found
design_605_6ebdab39-eaab-4492-afcb-164e20c3b25e_2390_dldesign_0_cycle1_af2pred (protein) AAEKLKEKVEKIKKEAEEKAKKAKTKEEAAKIYREGAEKIRKLATEALKKDPSVEPAVKYGSKVAAELREKAAELDVLANRE	not found
design_605_6ebdab39-eaab-4492-afcb-164e20c3b25e_2465_dldesign_0_cycle1_af2pred (protein) AKKLQEAADEANKAFALLAKAAKAHPEIKEEALAAKKAALTMLEGKNAKEAAKAAKEKLKAAAQKAPEVAAEMAAAMKAVDKMLEL	not found
design_605_6ebdab39-eaab-4492-afcb-164e20c3b25e_2478_dldesign_0_cycle1_af2pred (protein) SAAAEAARKAEAKKAADEYYAKGEEYYQKALDDPKNAKKYLQKAYSYYLLAAQAYEIAGDKEKAKEAEEKADKAAEA	not found

Binder	binding in a display sort
design_605_6ebdab39-eaab-4492-afcb-164e20c3b25e_2479_dldesign_0_cycle1_af2pred (protein) MKEASEAAAKAYEYMAEALYYGKKASEEAAKEAEKAAKEVKELLKKAREAAKEGKYEEAKKLAEEAYKLAKETYEKLKKELEKKKA	not found
design_606_b60ff77f-1541-4e5f-8260-46d5e5f6b85e_64_dldesign_0_cycle1_af2pred (protein) GSSEEAERDSRLVSEMVRAARAGAEAAARLPPAEAARYRAELAALVAAMYDALGAGSPAAEEYVARVRALAAEIAARAAAA	not found
design_606_b60ff77f-1541-4e5f-8260-46d5e5f6b85e_118_dldesign_0_cycle1_af2pred (protein) MLEEVKEKAKELKAAKGTPEEKLKLAREARELFRRAREELSARGATPEEAEAMHELRQAAAELEAEAKRELKE	not found
design_606_b60ff77f-1541-4e5f-8260-46d5e5f6b85e_148_dldesign_0_cycle1_af2pred (protein) NPKIEGEAALTRAEGAYESAKALPPEKAAEAYRKAAEIAKKQAEEAEKAGEEAKPYAEKIRKIAKEAEKKAKELEKA	not found
design_606_b60ff77f-1541-4e5f-8260-46d5e5f6b85e_200_dldesign_0_cycle1_af2pred (protein) EEEKLIADSAKEVDAAADKAMDAMAKNKEAAKAAKAELEALAAKFKELAEKGSPEVAKKMNLAAKTMKRFAELLKKAAS	not found
design_606_b60ff77f-1541-4e5f-8260-46d5e5f6b85e_364_dldesign_0_cycle1_af2pred (protein) AEARDKAILEKAKKETEELAKKAEELAKKGAKKEEIEKVIKEIRKVGKEYAAKASPEVAPEILTIAGDAVAEAKGAYQEAKIK	not found
design_606_b60ff77f-1541-4e5f-8260-46d5e5f6b85e_370_dldesign_0_cycle1_af2pred (protein) DLVKEASKLSGQAYEYKAAADVGVLNKEELKAGAEIAKKAAELAKKIAKETTPEEAKKYLKQAETMKKIAEYLEKKAQEL	not found
design_606_b60ff77f-1541-4e5f-8260-46d5e5f6b85e_411_dldesign_0_cycle1_af2pred (protein) MEEELEKEKKEAEKFLEETKKIAEEAVKRAESGEDIAGAAHELYELKSEAEYLAKTSSPEAAKLYKEAAKIAKEALEEVRKRGKERKA	not found
design_606_b60ff77f-1541-4e5f-8260-46d5e5f6b85e_490_dldesign_0_cycle1_af2pred (protein) MEAAKEAAKKVLELADLSAEASAEDFPEVEKKAEEALKFAEEVAKEDPEAGEKAKRTVKRILEDTRKAVEK	not found
design_606_b60ff77f-1541-4e5f-8260-46d5e5f6b85e_580_dldesign_0_cycle1_af2pred (protein) MTEEEKKEAEKKAEEIKKLGKELAKKVLNSKDAEKEVKKAKKELREKGKKLAEAGNPEAKKIISKAVSEAYQLLNEAEWKNLK	not found
design_606_b60ff77f-1541-4e5f-8260-46d5e5f6b85e_600_dldesign_0_cycle1_af2pred (protein) AAAAEAKGKKINELRIEANDYAYEHEINSSNPELSKAYKEEAEKKIKEAEKIDPEGGKRIKKSFESIEEHVKKNL	not found
design_606_b60ff77f-1541-4e5f-8260-46d5e5f6b85e_637_dldesign_0_cycle1_af2pred (protein) MEEEEERRRVLEIAREDAEEALAKAKAAAEKGELDGVAIGLARGNASVLDEETGKKVREAADKVEAAAKAAQAAK	not found
design_606_b60ff77f-1541-4e5f-8260-46d5e5f6b85e_724_dldesign_0_cycle1_af2pred (protein) AAAQKAAEAAATLYENSNEAIWLAKKEGAKGAVEGKKLLEKGVAAAEAAAKEASPEDAAKLKKLAESRKERTEKAIKKALA	not found
design_606_b60ff77f-1541-4e5f-8260-46d5e5f6b85e_733_dldesign_0_cycle1_af2pred (protein) DAATQKKASEAAAEAHEAAAEFTNKLKDKELKDKIKEIVREAIEKGKAATPEEALKIFTEAKKKIEDAAKKYA	not found
design_606_b60ff77f-1541-4e5f-8260-46d5e5f6b85e_762_dldesign_0_cycle1_af2pred (protein) SEEEKKIKELAKEMEEVGKEAAEAGKKNPEEGKKLRDIMIKLANEAVALAEKLGLEEEAKKIKEKAAELSAKAYEAIAENLA	not found
design_606_b60ff77f-1541-4e5f-8260-46d5e5f6b85e_842_dldesign_0_cycle1_af2pred (protein) MEEAKKKITELAEAAAAADPETAKKLLAEASRYLIDYISKNKLDSETISELVSYLKEKGKEALAQAKAKEAAA	not found
design_606_b60ff77f-1541-4e5f-8260-46d5e5f6b85e_888_dldesign_0_cycle1_af2pred (protein) EVEKLIKEVKEAGEKAAKADPDIADYIKNAVKTAEELMTKNAADLEKVKEIAEKAINTFKRIIENAEKAKELEAK	not found
design_606_b60ff77f-1541-4e5f-8260-46d5e5f6b85e_898_dldesign_0_cycle1_af2pred (protein) MNITEKVAAAAQAALAALADPATAVAALSAARFTALDLVSEDIEAGEVAIEIFEKGDAGSRRVARIIRSHVEALKRN	not found
design_606_b60ff77f-1541-4e5f-8260-46d5e5f6b85e_905_dldesign_0_cycle1_af2pred (protein) DNEEKKKELKEEAEKYKEELLKEKDEALKAGDFESAIFISKKAVKIKKLEEEGKKGNKEEVEKKKEEIKKEAKEALEFYKKNKE	not found
